Reference: PubChem BioAssay (Tox21)
Results filed as inconclusive are left out. Where a call stands in place of a potency, no number is given. Unmarked numbers belong to inactive results. Active and inactive are the calls of the source. Calls come from the whole dose curve; as a rule, active = well fitted curve in the direction sought with a large enough effect in the repeat runs; inconclusive = weak or mixed curves; inactive = no such curve, though single readings can be large; an effect the other way counts as inactive or inconclusive.

Test: qHTS RealTime-Glo MT Cell Viability Assay in HepG2 cells - 8 hour (AID 1224873); note: nearly all actives have a fitted effect of over 55% in size
Conditions: RealTime-Glo luminescence; series mostly up to 76.8 µM
In short: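 Real-time viability: cells seeded at 600 per well together with NanoLuc and cell-permeant prosubstrate, compounds added after 5 h incubation. Luminescence tracked at 0, 8, 16, 24, 32 and 40 h of exposure.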
With `Cc1cccc(C)c1NC(=O)CN1CCCCCC1` the outcome was “inactive”. In the case of `OCCN(CCO)CCN(CCO)CCO`, the outcome is reported as “inactive”. In the case of `CCOC(=O)NCCC[Si](OCC)(OCC)OCC`, the outcome is reported as “inactive”. For `O=C(CCCl)NCc1ccccc1`, the outcome was “inactive”. In the case of `O=c1[nH]cnc2c1ncn2[C@@H]1O[C@H](CO)[C@@H](O)[C@H]1O`, the outcome is reported as “inactive”. In the case of `C=CC1CO1` (centres undefined), the outcome is reported as “inactive”. In the case of `C[C@]12C(=O)OC(=O)[C@H]1[C@H]1C=C[C@@H]2C1`, the outcome is reported as “inactive”. With `NNS(=O)(=O)c1ccc(Oc2ccc(S(=O)(=O)NN)cc2)cc1` the outcome was “inactive”. In the case of `CN1CCN(C2=Nc3cc(F)ccc3Cc3ccccc32)CC1`, the outcome is reported as “inactive”. For `Cc1cn([C@@H]2O[C@H](CO)[C@@H](O)[C@@H]2F)c(=O)[nH]c1=O`, the outcome was “inactive”. With `CCCc1c2oc(C(=O)O)cc(=O)c2cc2c(=O)cc(C(=O)O)n(CC)c12` the outcome was “inactive”. In the case of `Cc1ncc(CO)c(CN)c1O`, the outcome is reported as “inactive”. With `NC1=NCC2c3ccccc3Cc3ccccc3N12` (centres undefined) the outcome was “inactive”. For `FC(F)(F)C(Cl)(Cl)Cl`, the outcome was “inactive”. For `CCCOCCC`, the outcome was “inactive”. With `Cc1cc2c(s1)Nc1ccccc1N=C2N1CCN(C)CC1` the outcome was “inactive”. For `CCC(=O)Nc1ccc(O)cc1`, the outcome was “inactive”. For `CCC/C=C/CO`, the outcome was “inactive”. In the case of `C[C@@H]1CN(c2c(F)c(F)c3c(=O)c(C(=O)O)cn(C4CC4)c3c2F)C[C@H](C)N1`, the viability change, negative = cytotoxic is reported as -4.32% [at 15.8 µM]. In the case of `CCOC(=O)c1cc(=O)c2c(OCC(COc3cccc4oc(C(=O)OCC)cc(=O)c34)OC(=O)[C@@H](N)CCCCN)cccc2o1`, the outcome is reported as “inactive”. In the case of `CCc1cc2cc(OC)c(OC)cc2c(Cc2ccccc2)n1`, the outcome is reported as “inactive”. For `O=C(O)[C@@H]1CSCN1`, the outcome was “inactive”. In the case of `COC(=O)c1ccc2cc(C(=O)OC)ccc2c1`, the viability change, negative = cytotoxic is reported as 6.16% [at 15.8 µM]. With `Cc1ccccc1C(=O)Nc1ccc(C(=O)N2CCCC(O)c3cc(Cl)ccc32)c(C)c1` (centres undefined) the outcome was “inactive”. In the case of `CCOC(=O)C(Br)c1ccccc1` (centres undefined), the outcome is reported as “inactive”. For `Cc1ccc([N+](=O)[O-])c(N)c1`, the outcome was “inactive”. For `C1CCOC1`, the outcome was “inactive”. For `CCCCCCCCCCCCCCCCOP(=O)([O-])OCC[N+](C)(C)C`, the outcome was “inactive”. For `O=C1CCC(C2CCCCC2)CC1`, the outcome was “inactive”. With `CCCCCCCCOC(=O)CCCCCCCCC(=O)OCCCCCCCC` the outcome was “inactive”. For `CN(C)Cc1ccccc1`, the outcome was “inactive”. In the case of `Cc1c(N)cccc1N`, the outcome is reported as “inactive”. For `N#Cc1ccc(C(c2ccc(C#N)cc2)n2cncn2)cc1`, the outcome was “inactive”. With `O=CCCc1ccccc1` the outcome was “inactive”. With `CCN(CC)CC1CCCCN1CC(=O)N1c2ccccc2C(=O)Nc2cccnc21` (centres undefined) the outcome was “inactive”. For `Cc1ccsc1C(=CCCN1CCC[C@@H](C(=O)O)C1)c1sccc1C`, the outcome was “inactive”. In the case of `FC(F)(F)c1ccccc1`, the outcome is reported as “inactive”. For `O=S(=O)(O)C(F)(F)F`, the outcome was “inactive”.

Test: qHTS RealTime-Glo MT Cell Viability Assay in HEK293 cells - 40 hour (AID 1224874); note: nearly all actives have a fitted effect of over 50% in size; note: potency is the fitted concentration of half-maximal effect
Conditions: RealTime-Glo luminescence; max response: hits give low values
In short: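 Luminescence readout at each listed time point; HEK293, 600 cells/well, RealTime-Glo MT reagent added with cells; compounds pinned (23 nL in DMSO) after 5 h at 37 C; continuous culture at 37 C.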
Work on `OCCN(CCO)CCN(CCO)CCO` yielded a max response of -1.3%. Work on `CCOC(=O)NCCC[Si](OCC)(OCC)OCC` yielded a max response of 4.72%. For `C=CC1CO1` (centres undefined), the max response was 6.13%. For `C[C@]12C(=O)OC(=O)[C@H]1[C@H]1C=C[C@@H]2C1`, the max response was 10.7%. With `NNS(=O)(=O)c1ccc(Oc2ccc(S(=O)(=O)NN)cc2)cc1` the max response was 0.181%. `Cc1cn([C@@H]2O[C@H](CO)[C@@H](O)[C@@H]2F)c(=O)[nH]c1=O` showed a max response of -1.92%. Compound `Cc1ncc(CO)c(CN)c1O` has a max response of 4.15%. Compound `NC1=NCC2c3ccccc3Cc3ccccc3N12` (centres undefined) has a max response of -13.1%. Compound `FC(F)(F)C(Cl)(Cl)Cl` has a max response of 6.41%. Work on `CCCOCCC` yielded a max response of 23.9%. In the case of `Cc1cc2c(s1)Nc1ccccc1N=C2N1CCN(C)CC1`, the max response is reported as 3.41%. Work on `CCC(=O)Nc1ccc(O)cc1` yielded a max response of 2.18%. In the case of `CCC/C=C/CO`, the max response is reported as 0.426%. In the case of `C[C@@H]1CN(c2c(F)c(F)c3c(=O)c(C(=O)O)cn(C4CC4)c3c2F)C[C@H](C)N1`, the max response is reported as 10.3%. With `CCOC(=O)c1cc(=O)c2c(OCC(COc3cccc4oc(C(=O)OCC)cc(=O)c34)OC(=O)[C@@H](N)CCCCN)cccc2o1` the max response was 3.47%. For `CCc1cc2cc(OC)c(OC)cc2c(Cc2ccccc2)n1`, the Potency was 16.9 µM (active). With `O=C(O)[C@@H]1CSCN1` the max response was 2.01%. `COC(=O)c1ccc2cc(C(=O)OC)ccc2c1` showed a max response of -1.06%. `CCOC(=O)C(Br)c1ccccc1` (centres undefined) showed a max response of 15.2%. Compound `Cc1ccc([N+](=O)[O-])c(N)c1` has a max response of -1.42%. `CCCCCCCCCCCCCCCCOP(=O)([O-])OCC[N+](C)(C)C` showed a max response of -6.12%. For `CCCCCCCCOC(=O)CCCCCCCCC(=O)OCCCCCCCC`, the max response was 6.02%. Work on `CCCCCCn1c(=O)c2c(ncn2C)n(C)c1=O` yielded a max response of -1.75%. Work on `CN(C)Cc1ccccc1` yielded a max response of 7.47%. Compound `Cc1c(N)cccc1N` has a max response of 12.2%. In the case of `N#Cc1ccc(C(c2ccc(C#N)cc2)n2cncn2)cc1`, the max response is reported as -0.518%. Work on `O=CCCc1ccccc1` yielded a max response of 4.45%. `CCN(CC)CC1CCCCN1CC(=O)N1c2ccccc2C(=O)Nc2cccnc21` (centres undefined) gave a max response of 0.471%. `Cc1ccsc1C(=CCCN1CCC[C@@H](C(=O)O)C1)c1sccc1C` gave a max response of 2.02%. With `FC(F)(F)c1ccccc1` the max response was 11.8%. `O=S(=O)(O)C(F)(F)F` gave a max response of 7.92%.
